Drawing on PubChem BioAssay AID1053175 (ICCB-Longwood Screening Facility, Harvard Medical School, 2014), this text covers OD600 absorbance for 57 molecules.

Structures are written as SMILES. Values joined by “and” are separate entries in the source; they are usually repeats but may differ in a detail not shown here. Equal values may be shown once. In all, about 330,000 compounds went through this assay and about 700 (0.21%) were called active.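 How the source made its calls: active means OD600 absorbance below the run mean of sample wells minus 3.6 SD, in any replicate (cut at about 0.56 in these data); inactive means the rest.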 Shown is part of a subset that was picked to be rich in actives.

This test is described as follows: antibacterial activity against Escherichia coli – OD600, primary screen (AID 1053175). Particulars: Escherichia coli growth, OD600, 23 h; active compounds read low.
With `CCN=c1scc(C)n1N=Cc1ccsc1`, the OD600 absorbance was 0.697 (inactive).

As to `O=C(NN=Cc1c[nH]c2ccccc12)c1ccc(O)c(O)c1`, the OD600 absorbance is 0.695 (inactive).

As for `O=C(O)c1csc(NN=Cc2ccc(Br)cc2)n1`, the OD600 absorbance is 0.677 (inactive).

As for `COc1c(N2CCN(C(=S)Nc3ccccc3F)C(C)C2)c(F)cc2c(=O)c(C(=O)O)cn(C3CC3)c12` (configuration not stated), the OD600 absorbance is 0.071 (active).

`Clc1cccc(Cl)c1C=NNc1nccs1`: the OD600 absorbance is 0.705 (inactive).

Regarding `COc1cc(C=NNC(=O)c2ccncc2)ccc1OC(=O)c1cccc(Br)c1`, the OD600 absorbance is 0.605 (inactive).

Regarding `O=C(/C=C/c1ccc([N+](=O)[O-])o1)NNC(=O)c1ccc(F)cc1`, the OD600 absorbance was 0.428 (active).

As to `Cc1cc(C)cc(C(=O)NC2C(=O)N3C(C(=O)O)=C(CSc4nnc(C)s4)CSC23)c1` (configuration not stated), the OD600 absorbance is 0.684 (inactive).

Regarding `COc1cc(C=NNC(=O)c2ccc3c(c2)OCCO3)c(Br)c(Br)c1O`, the OD600 absorbance is 0.727 (inactive).

Turning to `Cc1ccc(C(=O)NN=Cc2c[nH]c3ccccc23)o1`, the OD600 absorbance was 0.69 (inactive).

For `O=C(NN=Cc1cccc2ccccc12)c1cccnc1`, the OD600 absorbance was 0.676 (inactive).

On to `COc1ccc(C=C2N=C(SC)NC2=O)cc1`, for which the OD600 absorbance was 0.705 (inactive).

`COc1cc(C=NNC(=O)c2ccc(=O)[nH]n2)cc(OC)c1OC`: the OD600 absorbance was 0.774 (inactive).

Regarding `CC(=O)Nc1ccc(C(C)=NNC(=O)c2ccc(-c3ccccc3)cc2)cc1`, the OD600 absorbance was 0.685 (inactive).

For the molecule `O=[N+]([O-])c1ccc(C=NN2CCN(c3ccc(Cl)cc3)CC2)cc1`, the OD600 absorbance is 0.805 (inactive).

As to `Cc1ccc2cc(C=NNC(=O)[C@@H]3CCCN3)c(Cl)nc2c1`, the OD600 absorbance is 0.699 (inactive).

`COC(=O)c1ccc(C=NNC(=O)C2CC(=O)N(c3ccc(F)cc3)C2)cc1` (configuration not stated): the OD600 absorbance was 0.657 (inactive).

Consider `Cc1cc(C)nc(NN=Cc2ccccc2OCc2ccccc2)n1`, for which the OD600 absorbance is 0.638 (inactive).

For `Clc1c(OCCCn2ccnc2)ccc2ccccc12`, the OD600 absorbance was 0.49 (active).

`Cc1nnc(NN=Cc2ccccn2)[nH]c1=O`: the OD600 absorbance is 0.466 (active).

On to `ON=Cc1cccn1-c1nccs1`, for which the OD600 absorbance is 0.697 (inactive).

For the molecule `O=C(CO)NN=Cc1cccc(Cl)c1Cl`, the OD600 absorbance is 0.595 (inactive).

With `CCOC(=O)C1C2COc3ccc(Cl)cc3C2N2C(=O)c3ccc(C)cc3NC(=O)[C@@]12C` (some centres not stated), the OD600 absorbance was 0.705 (inactive).

Regarding `Cc1cc(C)c(C)c(OCC(=O)ON=C(N)c2ccccn2)c1`, the OD600 absorbance was 0.733 (inactive).

Take `C=CCc1cc(C)ccc1OCCCn1ccnc1`: the OD600 absorbance was 0.666 (inactive).

Consider `COC(=O)C1CC2CCC(O)CC2N1Cc1ccc(C(F)(F)F)cc1` (configuration not stated), for which the OD600 absorbance was 0.627 (inactive) and 0.652 (inactive).

Consider `O=C(NN=C1CC(c2ccccc2)Oc2ccccc21)c1ccc(O)cc1` (configuration not stated), for which the OD600 absorbance was 0.541 (inactive).

For `Cc1ccc(C(=O)N2C3CN(C)C(=O)[C@@]2(Cc2ccccc2)C2C(=O)N(C)C(=O)C32)cc1` (some centres not stated), the OD600 absorbance is 0.672 (inactive).

Consider `O=C(O)c1ccc(NN=Cc2ccc(-c3ccc(Cl)cc3Cl)o2)cc1`, for which the OD600 absorbance is 0.671 (inactive).

On to `Cn1ccc(=Nc2ccc(NC(=O)c3ccc(N=c4ccn(C)c5ccc([N+](=O)[O-])cc45)cc3)cc2)cc1`, for which the OD600 absorbance was 0.104 (active).

Turning to `CCC1=C(OC(=O)N(CC)CC)N2C(=O)OC(=NCC(=O)OC)[C@]2(C)C2C1=CCC1C(=O)NC(=O)C12` (some centres not stated), the OD600 absorbance was 0.617 (inactive).

Regarding `O=C(NN=Cc1ccoc1)c1ccc([N+](=O)[O-])cc1`, the OD600 absorbance is 0.694 (inactive).

As for `c1ccc(N=C2N=C(Nc3ccccn3)c3ccccc32)nc1`, the OD600 absorbance was 0.705 (inactive).

In the case of `COC(=O)c1cc(C(=O)NC(C)C2CC3CCC2C3)cc([N+](=O)[O-])c1` (configuration not stated), the OD600 absorbance is 0.52 (active).

On to `CC1CN(C(C)CO)C(=O)c2cc(NC(=O)Cn3cnnn3)ccc2OC1CN(C)Cc1ccc(Cl)c(Cl)c1` (configuration not stated), for which the OD600 absorbance is 0.734 (inactive).

As for `O=C(CC(O)(C(F)(F)F)C(F)(F)F)Nc1ccc(Cl)c(Cl)c1`, the OD600 absorbance was 0.329 (active).

Regarding `CCNS(=O)(=O)c1ccc(NC(=O)Nc2cccc(C(F)(F)F)c2)cc1`, the OD600 absorbance is 0.51 (active).

`Cc1cccc(NC(=S)Nc2ccc3cn[nH]c3c2)c1`: the OD600 absorbance is 0.655 (inactive).

As to `CC(C)C[C@H](NC(=O)Nc1cccc(C(F)(F)F)c1)C(=O)O`, the OD600 absorbance is 0.689 (inactive).

On to `O=C(C=CNNC(=O)c1ccccc1)c1ccc(Br)cc1`, for which the OD600 absorbance is 0.66 (inactive).

On to `O=C(O)c1cc(O)c2c(c1)C(C1c3cc(C(=O)O)cc(O)c3C(=O)c3c(OC4OC(CO)C(O)C(O)C4O)cccc31)c1cccc(OC3OC(CO)C(O)C(O)C3O)c1C2=O` (configuration not stated), for which the OD600 absorbance was 0.667 (inactive).

In the case of `CC(=NNC(=O)c1ccccc1[N+](=O)[O-])c1c(O)cc(C)oc1=O`, the OD600 absorbance was 0.635 (inactive).

With `COc1cc(C=NNC(=O)c2ccc3nc[nH]c3c2)ccc1O`, the OD600 absorbance was 0.686 (inactive).

For the molecule `COc1ccc(/C=C(\NC(=O)c2ccccc2)C(=O)NN=Cc2cccnc2)cc1`, the OD600 absorbance is 0.669 (inactive).

For `CCN=c1scc(C)n1N=Cc1cc(Br)c(O)c(OC)c1`, the OD600 absorbance was 0.689 (inactive).

As for `Cc1cc([N+](=O)[O-])cc(C)c1OCC(=O)NN=Cc1ccc(OC(=O)c2ccccc2Br)cc1`, the OD600 absorbance is 0.708 (inactive).

As for `Fc1cccc(CCN2CCNCC2Cc2ccccc2)c1` (configuration not stated), the OD600 absorbance was 0.658 (inactive).

Turning to `CCn1cc(S(=O)(=O)c2cccc(C)c2)c(=O)c2cc(F)c(N3CCN(C)CC3)cc21`, the OD600 absorbance was 0.662 (inactive).

With `Cc1nn(-c2ccccc2)c(C)c1C=Nn1c(-c2ccccc2Br)n[nH]c1=S`, the OD600 absorbance was 0.624 (inactive).

On to `CC(=NNS(=O)(=O)c1ccc(Br)cc1)c1ccc(-n2ccnc2)cc1`, for which the OD600 absorbance is 0.734 (inactive).

As to `Cc1c(C=O)c2ccccc2n1CC(=O)O`, the OD600 absorbance is 0.701 (inactive).

For the molecule `c1ccc(Cc2ccc(OCCn3ccnc3)cc2)cc1`, the OD600 absorbance was 0.583 (inactive).

With `Cc1ccc(C=NNC(=O)Cn2cnc3ccccc32)o1`, the OD600 absorbance was 0.676 (inactive).

`CCc1ccc(C=NNC(=O)Cc2ccc(OC)c(OC)c2)s1`: the OD600 absorbance is 0.627 (inactive).

Take `CCOC(=O)C1C2COc3cc(OC)ccc3C2N2C(=O)N(c3cccc(F)c3)C(=O)[C@@]12C` (some centres not stated): the OD600 absorbance was 0.694 (inactive) and 0.697 (inactive) and 0.645 (inactive).

Take `O=C(CNC(c1ccccc1)c1ccccc1)Nc1ccc(F)cc1`: the OD600 absorbance is 0.694 (inactive).

For the molecule `OCCNc1nc(Nc2ccc(Cl)c(Cl)c2)nc2ccccc12`, the OD600 absorbance was 0.392 (active).
